Compound activity as filed in PubChem.
Shown are actives, neighbours in structure and some others; about 2.9% of the full set was active somewhere.
MEKK2 WT-MEK5: raises or lowers MEK5 binding to wildtype human MEKK2 PB1 domain; Q9Y2U5; bead flow cytometry, Alexa488-MEK5 binding to MEKK2 WT; actives lie on both sides; binding response (% of control), % at 10 µM; hit rate 1.1% among 290,000; AID 1531; in the data active = binding response below about 67% or above about 130%
CRFBP-R2 block: blocks CRF-induced signaling of the CRF-BP/CRF-R2 complex | HEK293 CRF-R2/CRF-BP, CRF-induced calcium fluorescence | inhibition, % at 11.8 µM | hit rate 0.59% among 350,000;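 active = inhibition of the ligand-induced calcium signal above about 50% at the single tested concentration, limit read from the data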
MEKK2mut PB1 HTS: signal of MEK5 binding to mutant human MEKK2 PB1 domain | bead flow cytometry, Alexa488-MEK5 binding to MEKK2 mutant | percent response, % at 10 µM | hit rate 0.35% among 290,000 | AID 1530; in the data active = percent response above about 24%, passing the limit was not always enough
MEKK3 PB1 HTS: modulators (inhibitors or enhancers) of MEK5 binding to human MEKK3 PB1 domain | bead-based flow cytometry, Alexa488-MEK5 binding to MEKK3; actives lie on both sides; 0 = blocked by unlabeled MEK5, 100 = vehicle | binding response (% of control), % at 10 µM | hit rate 1.4% among 290,000 | AID 1529;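 active = binding response more than 3 SD above or below the average of its plate-row segment, actives on both sides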;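 also: Alexa488 bead fluorescence after subtracting the streptavidin-only scavenger bead signal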
Target sequence (Q99759 whole entry, looked up, the tested form may be a part): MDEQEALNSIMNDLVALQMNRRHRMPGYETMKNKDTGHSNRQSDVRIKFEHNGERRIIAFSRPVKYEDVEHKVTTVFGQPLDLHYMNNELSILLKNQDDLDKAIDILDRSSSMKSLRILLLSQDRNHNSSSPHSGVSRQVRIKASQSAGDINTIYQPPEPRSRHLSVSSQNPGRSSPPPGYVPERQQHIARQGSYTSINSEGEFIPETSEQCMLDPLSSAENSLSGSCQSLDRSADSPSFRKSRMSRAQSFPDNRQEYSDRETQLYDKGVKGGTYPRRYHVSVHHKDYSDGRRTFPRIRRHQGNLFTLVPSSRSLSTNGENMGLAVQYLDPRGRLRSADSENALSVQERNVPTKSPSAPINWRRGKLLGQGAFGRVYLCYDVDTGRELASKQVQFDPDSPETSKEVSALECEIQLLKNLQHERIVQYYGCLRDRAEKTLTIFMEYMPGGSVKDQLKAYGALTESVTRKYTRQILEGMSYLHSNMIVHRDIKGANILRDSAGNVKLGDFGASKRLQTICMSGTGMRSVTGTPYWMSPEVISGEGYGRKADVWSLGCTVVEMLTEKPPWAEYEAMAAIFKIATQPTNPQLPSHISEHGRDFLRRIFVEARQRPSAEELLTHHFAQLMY
CRFR2-BP ag: CRF-BP/CRF-R2 complex agonism; HEK293 CRF-R2/CRF-BP, calcium dye fluorescence (FLIPR); percent of saturating CRF peptide response; activation, % at 13.2 µM; hit rate 0.46% among 350,000; AID 588473;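 active = activation of at least 50%, plus an integration ratio under a set limit after plate pattern correction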
ABCB6 inh MLPCN: human ABCB6 transporter inhibition | hit rate 0.19% among 360,000 | fluorescence ratio to DMSO, % at 10 µM | K562-ABCB6 porphyrin accumulation, flow cytometry, 1 h; active compounds read low;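 active = fluorescence ratio to DMSO below 75%, the collection mean minus 3 SD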;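 also: signal is porphyrin accumulated inside mitochondria; lower ratio means ABCB6 inhibition with less porphyrin fluorescence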
MEKK2wt confirm: raises or lowers MEK5 binding to wildtype human MEKK2, retest. shares compounds with MEKK3 PB1 HTS. bead flow cytometry, Alexa488-MEK5 binding to MEKK2 WT; actives lie on both sides. AID 1892. hit rate 2.4% among 5,900. binding response (% of control), % at 10 µM; in the data active = binding response below about 16% or above about 210%; inactive = in between
MEKK2mut-MEK5: signal of MEK5 binding to mutant human MEKK2, retest; AID 1893; hit rate 2% among 5,900; shares compounds with MEKK3 PB1 HTS; bead flow cytometry, Alexa488-MEK5 binding to MEKK2 mutant; percent response, % at 10 µM; in the data active = percent response mostly above about 71%, no sharp cut-off; inactive = mostly below about 38%;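 also: higher means compound restores mutant binding toward wildtype level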
MEKK3-MEK5 inh: MEKK3-MEK5 PB1 inhibition, single concentration confirmation; hit rate 1.8% among 5,900; binding response (% of control), % at 10 µM; bead flow cytometry, Alexa488-MEK5 binding to MEKK3; active compounds read low; shares compounds with MEKK3 PB1 HTS;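 active = binding response below 72% of control, or above a set upper limit, though filed actives all read lower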;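 also: lower values mean stronger disruption of MEK5 binding to MEKK3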
A number is an active result; 0 = inactive; - = no result given; [ ] = dose if it differs, or a comment.

SMILES	MEKK2 WT-MEK5	CRFBP-R2 block	MEKK2mut PB1 HTS	MEKK3 PB1 HTS	CRFR2-BP ag	ABCB6 inh MLPCN	MEKK2wt confirm	MEKK2mut-MEK5	MEKK3-MEK5 inh
COc1ccccc1C(=O)N(Cc1ccc(Cl)cc1)C1CCS(=O)(=O)C1 (stereo not given)	0	0	0	0	0	0	-	-	-
O=C(COC(=O)c1cccs1)Nc1cccc(S(=O)(=O)N2CCCCC2)c1	-	0	-	-	0	0	-	-	-
Cc1nnc(NNS(=O)(=O)c2ccc(Cl)cc2)[nH]c1=O	0	0	0	0	0	0	-	-	-
Cc1ccc(S(=O)(=O)n2ccc3c(OCCOCCNCc4ccc(F)cc4)cccc32)cc1	225	0	54	0	0	0	0	0	0
Cc1ccc(/C=[N+](\[O-])c2ccc(N(C)C)cc2)c2nsnc12	0	0	0	0	0	0	-	-	-
COC(=O)/C=c1/sc2nc3ccccc3n2c1=O	0	0	0	80.0[inhibitor]	0	0	0	0	0
CCc1nnc(NC(=O)CSc2nnc(-c3ccncc3)n2C)s1	1.0[inhibitor]	0	0	2.0[inhibitor]	0	0	0	0	0
CCOc1ccccc1NC(=O)CSc1ccc([N+](=O)[O-])cc1	0	0	0	0	0	0	-	-	-
C=CCN1C(=O)C2C(C(=O)NC3CCCC3)C3(C)C=CC2(O3)C1C(=O)NC1CCCC1 (stereo not given)	0	0	0	0	0	0	-	-	-
Cc1ccc(S(=O)(=O)NNc2nnc(C)c(=O)[nH]2)cc1	0	0	0	135	0	0	0	0	0
CCCCc1c(C)c(C#N)c2[nH]c3ccccc3n2c1=O	0	0	0	0	0	0	-	-	-
C=CCN(c1ccccc1)S(=O)(=O)c1cccc(C(=O)OCC(=O)NC2CC2)c1	0	0	0	0	0	0	-	-	-
CCSc1ncnc2sc(C)c(C)c12	0	0	0	53[inhibitor]	0	0	0	0	0
COc1cc(NC(=O)COC(=O)CO/N=C(\C)c2ccc3c(c2)OCO3)cc(OC)c1	-	0	-	-	0	0	-	-	-
CCOc1ccccc1C(=O)Nc1ccc2c(c1)C(=O)NC2=O	0	0	0	0	0	0	-	-	-
CC(C)(C)C(=O)NC(=S)NCCc1ccccc1	1.0[inhibitor]	51.4	0	1.0[inhibitor]	0	0	0	0	0
COc1ccc(NC(=O)COc2nsnc2N2CCCCC2)cc1	44[inhibitor]	0	0	27[inhibitor]	0	0	0	0	0
O=C(NCc1csc(-c2cccs2)n1)c1cccc(Cl)c1	0	0	0	0	0	0	-	-	-
COc1ccccc1NS(=O)(=O)c1cc(NC(=O)CCC(=O)c2cccs2)ccc1Cl	0	0	0	147.0	0	0	0	0	0
N=c1c2c(-c3ccccc3)c(-c3ccccc3)n(Cc3ccco3)c2ncn1CCCn1ccnc1	0	0	0	0	0	0	-	-	-
CC(C(=O)O)n1nc(-c2ccccc2)c2ccccc21 (stereo not given)	0	0	0	0	0	0	-	-	-
COc1ccc(NC(=O)COc2ccc(/C=C/c3cc[n+](C)cc3)cc2OC)cc1	0	0	0	0	0	0	-	-	-
O=C(Nc1cc(Cl)cc(Cl)c1)c1cccc(OC(F)F)c1	172.0	0	0	0	0	0	0	0	0
NC(=O)C1=C[C@H](c2ccc(Br)cc2)C[C@H](OCc2ccc(CO)cc2)O1	0	0	0	0	0	0	-	-	-
Cc1cccc(N=NC(=S)NNc2cccc(C)c2)c1	-	0	-	-	0	0	-	-	-
SMILES	MEKK2 WT-MEK5	CRFBP-R2 block	MEKK2mut PB1 HTS	MEKK3 PB1 HTS	CRFR2-BP ag	ABCB6 inh MLPCN	MEKK2wt confirm	MEKK2mut-MEK5	MEKK3-MEK5 inh
CCOC(=O)C1=C(c2ccccc2)NC(N)=NC1c1ccc(OCc2ccc(Cl)cc2)c(OC)c1 (stereo not given)	248.0	0	82.0	0	0	0	251.0	121.0	0
N=c1c2c(-c3ccccc3)c(-c3ccccc3)n(Cc3ccco3)c2ncn1Cc1ccccc1	156.0	0	0	0	0	0	0	0	0
CCCCNCC(=O)Nc1ccc(NC(=O)CNCCCC)cc1	144.0	0	27.0	0	0	0	0	0	0
N#CC1=C(N)C(C#N)(C#N)C2(CCC3(CC2)OCCO3)C2CC3(CC=C12)OCCO3 (stereo not given)	19[inhibitor]	0	0	13[inhibitor]	0	0	0	0	0
COC(=O)c1cccc(NC(=O)C2CCCN2C(=O)c2cccs2)c1 (stereo not given)	-	0	-	-	0	0	-	-	-
Cc1nc(P(=O)(c2ccccc2)c2ccccc2)c(N2CCOCC2)o1	0	0	0	131.0	0	0	0	0	0
Cc1ccc(S(=O)(=O)N2CCN(C(C)CC(=O)O)CC2)cc1 (stereo not given)	3.0[inhibitor]	0	0	3.0[inhibitor]	0	0	0	0	0
NC(=O)COc1ncnc2scc(-c3ccc(F)cc3)c12	0	0	0	0	0	0	-	-	-
Cc1noc(C)c1S(=O)(=O)Nc1ccc2c(c1)C(=O)N([C@H](C)CO)C[C@H](C)[C@@H](CN(C)Cc1ccc(C(=O)O)cc1)O2	-	0	-	-	0	0	-	-	-
Cc1cc(NC(=O)CCC(=O)N(CCC(C)C)C(C(=O)NCC2CCCO2)c2ccccc2C)no1 (stereo not given)	0	0	0	0	0	0	-	-	-
COc1ccccc1-n1c(-c2ccccc2)c[nH]c1=S	0	0	0	49.0[inhibitor]	0	0	0	0	0
Cc1ccc(S(=O)(=O)N(CC(=O)NCC2CCCO2)Cc2cccc(C)c2)cc1 (stereo not given)	0	0	0	0	0	0	-	-	-
COc1ccc2c(c1)c(C(=O)N/N=C/c1ccc(OC)c(OC)c1)c(C)n2C	0	0	0	152	0	0	0	0	0
COc1cccc(-c2ocnc2C(=O)Nc2ccc(N3CCOCC3)cc2N2CCOCC2)c1	0	0	0	0	0	0	-	-	-
O=[N+]([O-])c1ccc(O)c(C(C#Cc2ccccc2)N2CCOCC2)c1 (stereo not given)	0	0	0	67.0[inhibitor]	0	0	0	0	0
CC(C)(C)c1nnc(NS(=O)(=O)c2ccc([N+](=O)[O-])cc2)s1	0	0	0	0	0	0	-	-	-
CSc1ccccc1NC(=O)CN(c1cccc(C)c1)S(C)(=O)=O	0	0	0	67.0[inhibitor]	0	0	0	0	0
COc1cc(CNC2CCCCCCC2)cc(Cl)c1OCC(N)=O	0	0	0	0	0	0	-	-	-
COc1cc(/C=C2/SC(=S)N(Cc3ccccc3)C2=O)ccc1OCC(=O)O	0	0	0	0	0	0	-	-	-
O=C(Nn1c(O)c(C=C2N=c3ccccc3=N2)sc1=S)c1ccccc1	17[inhibitor]	0	0	0	0	0	0	0	0
COc1ccc(F)cc1S(=O)(=O)NCc1ccccc1	0	0	0	72.0[inhibitor]	0	0	0	0	0
